Growth data for 13 molecules are collected here from PubChem BioAssay (NCI).

Some test systems named below: HCT-15 colon; HT29 colon; SNB-75 CNS; SNB-19 CNS; U251 CNS; PC-3 prostate; SK-MEL-5 melanoma; UACC-62 melanoma; LOX IMVI melanoma; SK-MEL-28 melanoma.
Experiment in all cases: NCI-60 one-dose screen, 48 h (100 = growth as untreated, 0 = no growth, -100 = all killed)
Holding throughout (details): 10 µM unless noted

The panel holds about 83,000 compounds, 20% with a hit somewhere; the sample as a whole holds those more often.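 Testing used 96-well plates and a 48-hour single-concentration exposure. Example: -40 means 40% of the starting cells died.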 Values without a mark were called inactive. Activity calls are given as the source filed them. How the source made its calls: active means growth percent below 10; inactive means the rest.

On to `CCCCCC/C=N/Nc1ccc([N+](=O)[O-])cn1`, for which the growth is 102% in the test on HCT-15 colon; 81.5% with HT29 colon; 105% in the test with SNB-75 CNS; 108% in the test on SNB-19 CNS; 110% in the test on U251 CNS; 93.2% with PC-3 prostate. Further, the growth in the test with SK-MEL-5 melanoma was 113%; with UACC-62 melanoma, 102%; in the test with LOX IMVI melanoma, 83.2%; in the test with SK-MEL-28 melanoma, 109%.
As for `N#Cc1c(N)nc2c(c1N)C(c1ccc(Cl)cc1)C1=C(CCCC1=O)N2c1sc2c(c1C#N)CCCC2` (stereo not given), the growth in the test on HCT-15 colon is 102%; with HT29 colon, 81.2%; with SNB-75 CNS, 91.4%; with SNB-19 CNS it was 92.4%; with U251 CNS, 99.7%; in the test on PC-3 prostate it was 89%. The growth is 98.6% in the test with SK-MEL-5 melanoma, 88.3% with UACC-62 melanoma, 81.5% with LOX IMVI melanoma and 96.6% with SK-MEL-28 melanoma.
In the case of `COc1ccc(/C=C2/C(=O)Nc3cc(Cl)c(-c4csc(N)n4)cc32)cc1`, the growth in the test with HCT-15 colon was 39.9%; in the test on HT29 colon, 27.9%; with SNB-75 CNS, 37.5%; with SNB-19 CNS, 45.5%; in the test with U251 CNS, 46.3%; with PC-3 prostate, 50.3%. In addition, the growth with SK-MEL-5 melanoma is 19.1%; with UACC-62 melanoma it was 37.6%; in the test with LOX IMVI melanoma, 48.6%; in the test with SK-MEL-28 melanoma it was 70.1%.
Consider `CCCCCCCCCCCCCCCC(=O)NS(=O)(=O)OC[C@H]1O[C@@H](n2cnc3c(N)ncnc32)[C@H](O)[C@@H]1O`, for which the growth in the test on HCT-15 colon was -8.55% (active); in the test with HT29 colon, -17.1% (active); with SNB-75 CNS it was -41.6% (active); in the test with SNB-19 CNS, -53.7% (active); in the test on U251 CNS it was -87.5% (active); with PC-3 prostate it was -52.4% (active). The growth in the test with SK-MEL-5 melanoma was -88.8% (active); in the test on UACC-62 melanoma, -48.9% (active); with LOX IMVI melanoma it was -64.8% (active); in the test on SK-MEL-28 melanoma it was -59.7% (active).
As for `CCc1cccc(-c2ccccc2)c1`, the growth in the test with HCT-15 colon is 103%; with HT29 colon it was 114%; in the test with SNB-75 CNS it was 105%; in the test with SNB-19 CNS, 107%; in the test with U251 CNS, 106%; with PC-3 prostate, 99%. Moreover, the growth in the test on SK-MEL-5 melanoma is 111%; in the test with UACC-62 melanoma it was 103%; in the test with LOX IMVI melanoma it was 109%; with SK-MEL-28 melanoma it was 120%.
Take `COC(=O)c1ccc(NC(N)=NCC(C)(C)COc2ccc(C(F)(F)F)cc2)nc1`: the growth was 18.1% in the test on HCT-15 colon; 9.44% (active) in the test on HT29 colon; 86.8% in the test on SNB-75 CNS; 68.8% in the test with SNB-19 CNS; 40.1% in the test with U251 CNS; 50.9% with PC-3 prostate. Moreover, the growth with SK-MEL-5 melanoma was 23.2%; in the test with UACC-62 melanoma, 65.5%; in the test on LOX IMVI melanoma, 16.5%; in the test on SK-MEL-28 melanoma, 90.1%.
As to `CC(=O)c1cc2c(c(O)c1C)C(=O)C(=O)c1c(O)cccc1-2`, the growth with HCT-15 colon was -61.3% (active); in the test on HT29 colon, -15.5% (active); with SNB-75 CNS it was -98.2% (active); in the test with SNB-19 CNS, -85.9% (active); with U251 CNS, -94.5% (active); in the test with PC-3 prostate, -26.4% (active). Besides, the growth is -97.9% (active) with SK-MEL-5 melanoma, -71.6% (active) in the test on UACC-62 melanoma, -49.2% (active) in the test with LOX IMVI melanoma and -87.2% (active) in the test on SK-MEL-28 melanoma.
In the case of `COc1ccc(-c2nn(-c3ccc(NC(=O)Nc4ccc(Cl)c(Cl)c4)cc3)cc2-c2ccncc2)cc1Cl`, the growth in the test with HCT-15 colon is 7.56% (active); in the test on HT29 colon, 6.65% (active); with SNB-75 CNS, 46.8%; in the test with SNB-19 CNS, 34.4%; in the test on U251 CNS, 0.654% (active); in the test on PC-3 prostate, 11.3%. In addition, the growth is -27.5% (active) in the test on SK-MEL-5 melanoma, 9.56% (active) in the test with UACC-62 melanoma, -0.494% (active) in the test with LOX IMVI melanoma and 28.4% in the test with SK-MEL-28 melanoma.
Consider `Fc1ccc(Nc2ncnc3ccc(-c4cn[nH]c4)cc23)cc1Cl`, for which the growth in the test with HCT-15 colon was 60.4%; in the test with HT29 colon, 60.6%; in the test on SNB-75 CNS, 40.5%; in the test with SNB-19 CNS, 68.6%; with U251 CNS, 61.8%; in the test on PC-3 prostate, 47.3%. For the same molecule, the growth with SK-MEL-5 melanoma was 40.4%; with UACC-62 melanoma it was 60%; in the test on LOX IMVI melanoma it was 49%; in the test with SK-MEL-28 melanoma, 69.3%.
For the molecule `COc1cccc(-c2nc3sccn3c2-c2ccnc(NCCNC(=O)Nc3cccc(C(F)(F)F)c3)n2)c1`, the growth with HCT-15 colon is 45.9%; with HT29 colon it was 44.1%; in the test on SNB-75 CNS, 71.8%; in the test on SNB-19 CNS, 74.8%; in the test with U251 CNS, 58.1%; with PC-3 prostate, 32.9%. Also, the growth was 51.5% with SK-MEL-5 melanoma, 50.5% with UACC-62 melanoma, 44.3% in the test with LOX IMVI melanoma and 78.4% in the test on SK-MEL-28 melanoma.
For `Cc1ccc(/C=C2/C(=O)Nc3cc(Cl)c(-c4csc(N)n4)cc32)cc1`, the growth with HCT-15 colon is 63.1%; with HT29 colon, 47.7%; with SNB-75 CNS, 52.4%; with SNB-19 CNS it was 55.2%; in the test with U251 CNS, 63.6%; in the test with PC-3 prostate, 56.8%. Besides, the growth is 40.8% with SK-MEL-5 melanoma, 50.7% in the test on UACC-62 melanoma, 58.7% in the test on LOX IMVI melanoma and 82.7% in the test with SK-MEL-28 melanoma.
Take `CC(=O)Cc1cccnc1`: the growth in the test on HCT-15 colon is 107%; in the test on HT29 colon, 106%; with SNB-75 CNS, 104%; in the test on SNB-19 CNS, 98.8%; with U251 CNS it was 98.6%; in the test on PC-3 prostate it was 94.3%. Besides, the growth in the test on SK-MEL-5 melanoma is 101%; in the test on UACC-62 melanoma, 95.6%; in the test on LOX IMVI melanoma, 99.9%; in the test with SK-MEL-28 melanoma, 113%.
`S=C=NP1(N=C=S)=NP(N=C=S)(N=C=S)=NP(N=C=S)(N=C=S)=NP(N=C=S)(N=C=S)=N1` (stereo not given): the growth in the test on HCT-15 colon was 103%; with HT29 colon, 92.9%; in the test on SNB-75 CNS, 80.7%; in the test with SNB-19 CNS, 109%; in the test with U251 CNS, 94.7%; with PC-3 prostate it was 86.4%. For the same molecule, the growth is 98.6% in the test with SK-MEL-5 melanoma, 97.7% in the test on UACC-62 melanoma, 97.8% in the test with LOX IMVI melanoma and 107% in the test on SK-MEL-28 melanoma.
